Reference: PubChem BioAssay
Activity calls are given as the source filed them. Unless noted, the rule behind the calls is not given here.

Legend:
[1] = HepG2 liver cancer cell viability effects, profiling panel, resazurin fluorescence, 24 h, PK04 Diversity Set (AID 1172); conditions: higher = more signal
[2] = basal S. cerevisiae growth modulation, no modifier, primary screen, OD600, strain BY4716, 24 h, basal condition (AID 1173); conditions: OD600, 24 h, higher = more signal, called active from +8 up or from −8 down
[3] = MM1S myeloma cell viability, profiling panel, resazurin fluorescence, basal, 24 h, PK04 Diversity Set (AID 1174); conditions: higher = more signal, called active from +8 up or from −8 down;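 note: MM1S multiple myeloma cell line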
[4] = biological target: Dihydroorotate dehydrogenase (quinone), mitochondrial (Plasmodium falciparum (isolate 3D7)) (UniProt Q08210); experiment: PfDHODH enzyme inhibitors, primary screen, biochemical, C-terminal His tag, absorbance 600 nm (AID 1175); conditions: DCIP absorbance 600 nm, higher = more signal, called active from +8 up or from −8 down;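 note: recombinant parasite enzyme with a five histidine tag at its C terminus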
Chain of Dihydroorotate dehydrogenase (quinone), mitochondrial (Plasmodium falciparum (isolate 3D7)) (Q08210 whole entry, looked up): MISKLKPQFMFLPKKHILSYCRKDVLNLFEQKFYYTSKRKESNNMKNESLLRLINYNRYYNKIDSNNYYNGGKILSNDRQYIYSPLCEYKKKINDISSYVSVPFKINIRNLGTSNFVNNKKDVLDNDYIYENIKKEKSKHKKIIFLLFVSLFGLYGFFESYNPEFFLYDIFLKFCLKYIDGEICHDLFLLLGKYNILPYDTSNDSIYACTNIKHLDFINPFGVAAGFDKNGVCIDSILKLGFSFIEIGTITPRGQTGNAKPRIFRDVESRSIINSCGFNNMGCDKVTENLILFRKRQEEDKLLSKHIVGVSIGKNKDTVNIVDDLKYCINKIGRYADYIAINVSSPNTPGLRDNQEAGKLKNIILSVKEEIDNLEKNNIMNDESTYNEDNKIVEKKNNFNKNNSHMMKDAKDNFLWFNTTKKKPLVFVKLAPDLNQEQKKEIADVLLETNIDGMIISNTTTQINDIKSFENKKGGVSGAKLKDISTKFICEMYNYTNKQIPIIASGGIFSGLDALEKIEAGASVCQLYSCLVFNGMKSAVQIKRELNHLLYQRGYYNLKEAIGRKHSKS

[5] = P. aeruginosa biofilm formation inhibitors, primary screen, strain PAO1, LB-PBS medium, absorbance 600 nm (AID 1176); conditions: P. aeruginosa PAO1 growth/biofilm, A600, 12 h; higher = more signal
[6] = S. cerevisiae RM11-1a growth modifiers, primary screen, strain RM11-1a, OD600, basal, 24 h (AID 1177); conditions: OD600, 24 h, higher = more signal, called active from +8 up or from −8 down;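 note: cultures grown under basal conditions with no added stressor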
[7] = E. coli acrAB mutant growth effects, primary screen, E. coli filamentation inducers, strain DRC39, OD650, 24 h (AID 1178); conditions: higher = more signal, called active from +8 up or from −8 down;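 note: growth measured as culture turbidity by optical density at 650 nm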
[8] = E. coli acrAB mutant growth effects, primary screen, E. coli filamentation inducers, strain DRC39, OD650, 48 h (AID 1179);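 note: screen aims at cell division blockers that make cells filament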; conditions: E. coli DRC39 delta-acrAB growth, higher = more signal, called active from +8 up or from −8 down
[9] = RPMI8226 myeloma cell viability, profiling panel, resazurin fluorescence, basal, 24 h, PK04 Diversity Set (AID 1180); conditions: higher = more signal;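 note: RPMI8826 multiple myeloma cell line at 5000 cells per well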
[10] = biological target: E3 ubiquitin-protein ligase XIAP (Homo sapiens) (UniProt P98170); experiment: XIAP binders, primary screen, biophysical, small-molecule microarray, fluorescence 635 nm (AID 1181); conditions: small-molecule microarray binding, higher = more signal;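 note: score merges 667 nm emission and signal to noise over triplicate slides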
Chain of E3 ubiquitin-protein ligase XIAP (Homo sapiens) (P98170 whole entry, looked up): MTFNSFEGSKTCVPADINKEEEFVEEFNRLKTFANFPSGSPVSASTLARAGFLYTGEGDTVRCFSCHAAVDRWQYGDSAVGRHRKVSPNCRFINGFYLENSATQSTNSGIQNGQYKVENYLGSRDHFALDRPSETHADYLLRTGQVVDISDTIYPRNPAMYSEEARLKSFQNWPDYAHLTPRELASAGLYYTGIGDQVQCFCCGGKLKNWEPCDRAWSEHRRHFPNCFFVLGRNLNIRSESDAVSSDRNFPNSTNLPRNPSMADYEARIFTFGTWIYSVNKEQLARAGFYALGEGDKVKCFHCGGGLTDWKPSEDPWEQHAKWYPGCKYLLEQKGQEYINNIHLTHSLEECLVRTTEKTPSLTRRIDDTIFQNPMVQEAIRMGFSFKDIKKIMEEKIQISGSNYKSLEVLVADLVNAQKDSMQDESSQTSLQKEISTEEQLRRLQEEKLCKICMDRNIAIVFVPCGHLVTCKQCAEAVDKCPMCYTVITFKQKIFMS

[11] = system: XIP peptide (Xip251-270) binding; experiment: small-molecule binders of XIP peptide, primary screen, biochemical, small-molecule microarray, fluorescence 635/667 nm, 0.1 µg/mL protein (AID 1182); conditions: fluorescent protein binding, 635 nm, higher = more signal, called active from +8 up or from −8 down
[12] = system: XIP peptide (Xip251-270); experiment: small-molecule binders of XIP peptide, primary screen, biochemical, small-molecule microarray, fluorescence 635/667 nm, 0.5 µg/mL protein (AID 1183); conditions: small-molecule microarray binding, fluorescence 635 nm; higher = more signal
[13] = Plasmodium falciparum growth inhibition, primary screen, strain 3D7, DAPI fluorescence, 100 nL (AID 1184);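 note: parasites grown inside human red blood cells in medium with human serum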; conditions: P. falciparum 3D7 growth, 3 d, higher = more signal
[14] = biological target: Homeobox protein Hox-A13 (Mus musculus) (UniProt Q62424); experiment: inhibitors of HoxA13-DNA binding, primary screen, biochemical, fluorescence polarization, labeled oligonucleotide (AID 1185); conditions: 15 min, higher = more signal, called active from +8 up or from −8 down
Chain of Homeobox protein Hox-A13 (Mus musculus) (Q62424 whole entry, looked up): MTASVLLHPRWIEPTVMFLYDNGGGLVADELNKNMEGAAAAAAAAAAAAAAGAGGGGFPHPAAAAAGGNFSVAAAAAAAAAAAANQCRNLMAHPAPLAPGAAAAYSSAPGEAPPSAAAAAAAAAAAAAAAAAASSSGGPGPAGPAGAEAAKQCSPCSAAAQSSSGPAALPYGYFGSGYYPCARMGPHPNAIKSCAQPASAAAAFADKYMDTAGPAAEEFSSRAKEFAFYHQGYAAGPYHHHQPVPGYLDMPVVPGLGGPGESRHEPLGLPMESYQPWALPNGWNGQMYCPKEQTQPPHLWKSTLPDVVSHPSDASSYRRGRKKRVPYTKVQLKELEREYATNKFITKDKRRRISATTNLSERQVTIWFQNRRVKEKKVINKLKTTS

[15] = inhibitors of hydroxyurea-induced Chk1 phosphorylation, primary screen, imaging, HeLa, phospho-Chk1 antibody, percent positive cells (AID 1186); conditions: hydroxyurea-induced phospho-Chk1 immunofluorescence imaging, higher = more signal
[16] = inhibitors of hydroxyurea-induced Chk1 phosphorylation, primary screen, imaging, HeLa, phospho-Chk1 nuclear intensity (AID 1187); conditions: hydroxyurea-induced phospho-Chk1 immunofluorescence imaging, higher = more signal

SMILES	z-score [1]	z-score [2]	z-score [3]	composite z-score [4]	z-score [5]	z-score [6]	z-score [7]	z-score [8]	z-score [9]	composite z-score [10]	composite z-score [11]	composite z-score [12]	z-score [13]	z-score [14]	z-score [15]	z-score [16]
C=CCOC(=O)[C@H]1[C@@H]2C(=O)O[C@@H](c3ccccc3)[C@@H](c3ccccc3)N2[C@@H](c2ccc(OCCOC(=O)[C@@H]3C[C@@H]4C(=O)N[C@@H](CCCC[N+](C)(C)C)C(=O)N4[C@@H]3c3ccc(O)cc3)cc2)[C@]12C(=O)Nc1ccc(I)cc12	-0.0156	0.118 (inactive)	-1.17 (inactive)	-2.21 (inactive)	1.12 (inactive)	2.46 (inactive)	-1.46 (inactive)	-1.11 (inactive)	-0.854	0.261	0.557 (inactive)	0.765	0.0373	6.46 (inactive)	-0.337 (inactive)	-0.0674 (inactive)
COc1ccc([Si](C)(C)[C@@H]2[C@@H](CC(=O)N3CCC[C@H]3CO)O[C@]3(C(=O)N(Cc4ccc(N5CCOC5=O)cc4)c4ccccc43)[C@H]2C)cc1	-1.39	-0.793 (inactive)	-2.01 (inactive)	-2.19 (inactive)	1.06 (inactive)	-0.975 (inactive)	0.0669 (inactive)	0.459 (inactive)	-2.98	0.0819	0.56 (inactive)	0.727	0.309	-3.21 (inactive)	-1.03 (inactive)	-0.48 (inactive)
O=C1NC(=O)C2C1C=CC(C(O)c1ccc(B(O)O)cc1)N2Nc1ccc(Cl)cc1Cl (stereo not drawn)	-1.97	-7.76 (inactive)	-1.19 (inactive)	-0.0575 (inactive)	1.29 (inactive)	1.48 (inactive)	0.0436 (inactive)	-1.52 (inactive)	-1.78	0.0049	0.185 (inactive)	-0.0187	-0.195	-4.45 (inactive)	0.549 (inactive)	0.367 (inactive)
COC(=O)C(CC#Cc1ccc2c(c1)[C@]1(C(=O)N2)[C@H](C(=O)NC[C@H](O)c2ccccc2)[C@H]2C(=O)O[C@H](c3ccccc3)[C@H](c3ccccc3)N2[C@@H]1c1ccccc1OCCO)C(=O)OC	0.786	1.42 (inactive)	-7.38 (inactive)	-7.26 (inactive)	1.7 (inactive)	1.6 (inactive)	0.0386 (inactive)	-0.477 (inactive)	-6.76	-0.0629	0.0226 (inactive)	0.654	-2.33	-1.39 (inactive)	0.0062 (inactive)	0.0197 (inactive)
CC(C)C[C@@H]1NC(=O)[C@@]23C(=O)N[C@@H](Cc4ccccc4)C2[C@H](C)[C@@]2(C)O[C@H]2C3/C=C/C/C=C\CNC(=O)CNC1=O (stereo partly drawn)	-0.62	-1.68 (inactive)	0.308 (inactive)	-0.658 (inactive)	0.437 (inactive)	-0.773 (inactive)	-0.229 (inactive)	-0.911 (inactive)	-0.139	-0.105	0.533 (inactive)	0.58	-0.59	-5.87 (inactive)	0.312 (inactive)	-0.0422 (inactive)
CCCCCCc1nc(Cc2cc(OC)c(OC)c(OC)c2)cc2c1[Si](C(C)C)(C(C)C)O[C@H]2c1ccccc1	0.915	1.12 (inactive)	-0.111 (inactive)	0.364 (inactive)	0.374 (inactive)	0.202 (inactive)	-0.373 (inactive)	-0.585 (inactive)	-0.83	-0.491	-0.0565 (inactive)	0.103	-2.34	-3.15 (inactive)	0.252 (inactive)	-0.409 (inactive)
COc1ccc([Si](C)(C)[C@H]2[C@H](CCO)O[C@@]3(C(=O)N(Cc4ccc(NC(=O)[C@H](C)O)cc4)c4ccccc43)[C@@H]2C)cc1	-4.93	0.532 (inactive)	-8.02 (active)	-0.0575 (inactive)	-0.753 (inactive)	3.05 (inactive)	-0.106 (inactive)	-0.802 (inactive)	-6.21	-0.0592	3.4 (inactive)	0.596	-2.7	-4.86 (inactive)	-0.704 (inactive)	-0.43 (inactive)
CC(C)N1C(=O)c2ccccc2[C@](C)(C(=O)NCC(F)(F)F)[C@@H]1c1ccc(CO)cc1	-0.116	-1.3 (inactive)	0.117 (inactive)	-0.172 (inactive)	-0.618 (inactive)	-0.613 (inactive)	0.558 (inactive)	-0.0513 (inactive)	1.45	-0.0195	0.112 (inactive)	0.464	-0.805	-1.98 (inactive)	0.256 (inactive)	0.462 (inactive)
COc1ccc([Si](C)(C)[C@H]2[C@H](CC(=O)N3CCC[C@H]3CO)O[C@@]3(C(=O)N(Cc4ccc(N5CCCCC5=O)cc4)c4ccccc43)[C@@H]2C)cc1	-0.369	-0.0356 (inactive)	-0.563 (inactive)	-2.66 (inactive)	-0.012 (inactive)	1.57 (inactive)	-0.18 (inactive)	-0.244 (inactive)	-0.171	0.197	0.214 (inactive)	0.753	-1.64	-4.85 (inactive)	0.268 (inactive)	0.241 (inactive)
COC(=O)C(CC#Cc1ccc2c(c1)[C@]1(C(=O)N2)[C@H](c2ccccc2OCCO)N2[C@H](c3ccccc3)[C@H](c3ccccc3)OC(=O)[C@H]2[C@@H]1C(=O)N1CCc2cc(OC)c(OC)cc2C1)C(=O)OC	0.0231	1.07 (inactive)	-1.07 (inactive)	-0.653 (inactive)	2.83 (inactive)	1.79 (inactive)	0.021 (inactive)	0.761 (inactive)	-0.918	0.132	-0.19 (inactive)	0.621	-2.19	3.17 (inactive)	-0.0586 (inactive)	-0.139 (inactive)
COc1ccc([Si](C)(C)[C@H]2[C@H](CC(=O)N3Cc4ccccc4C[C@H]3CO)O[C@@]3(C(=O)N(C)c4c(Br)cc(C)cc43)[C@@H]2C)cc1	-4.15	0.915 (inactive)	-6.33 (inactive)	0.973 (inactive)	1.72 (inactive)	3.17 (inactive)	-0.652 (inactive)	-0.984 (inactive)	-6.22	-0.134	0.0621 (inactive)	0.445	-2.61	-4.14 (inactive)	0.18 (inactive)	-0.569 (inactive)
COCCOC(=O)N1C(=O)[C@@]2(c3cc(C#CC4(O)CCCCCC4)ccc31)[C@H](c1ccc(O)cc1)N1[C@H](c3ccccc3)[C@H](c3ccccc3)OC(=O)[C@H]1[C@@H]2C(=O)N1CCCCCCC1	0.0323	-0.525 (inactive)	0.341 (inactive)	-1.45 (inactive)	1.19 (inactive)	0.478 (inactive)	-0.298 (inactive)	0.625 (inactive)	-0.196	-0.0351	0.265 (inactive)	0.747	-1.74	0.0885 (inactive)	-0.0596 (inactive)	0.244 (inactive)
C=C(CCCC)/C(=C/C[C@@H](OC(C)=O)c1ccc(CO)o1)c1cnc2ccccc2c1	-1.53	-0.293 (inactive)	-0.291 (inactive)	-6.85 (inactive)	0.0022 (inactive)	0.324 (inactive)	-1.1 (inactive)	-0.856 (inactive)	-0.521	0.1	0.714 (inactive)	0.811	-1.38	-4.99 (inactive)	0.196 (inactive)	-0.109 (inactive)
C=CCC(OC(C)=O)[C@@H]1[C@@H](N(Cc2ccc(-c3ccccc3)cc2)C(=O)c2cccc3ccccc23)c2cc(OCCCO)ccc2N1C(=O)Cc1ccc(OC)cc1 (stereo partly drawn)	-0.533	0.186 (inactive)	-0.572 (inactive)	-0.0892 (inactive)	-0.121 (inactive)	-0.788 (inactive)	-0.0251 (inactive)	-0.288 (inactive)	-0.505	-0.264	0.15 (inactive)	-0.686	-1.38	-1.88 (inactive)	-0.066 (inactive)	0.0017 (inactive)
COC(=O)[C@@]1(Cc2ccc(F)cc2)[C@H]2c3cc(C(=O)N4CCCC4)n(Cc4cc(F)cc5c4OCOC5)c3C[C@H]2CN1C(=O)c1ccccc1	-1.29	1.9 (inactive)	-0.931 (inactive)	-0.224 (inactive)	-0.25 (inactive)	1.31 (inactive)	0.462 (inactive)	-1.11 (inactive)	-2.88	0.334	0.602 (inactive)	0.53	-1.6	-4.07 (inactive)	-0.142 (inactive)	-0.121 (inactive)
C=CCC(OC(C)=O)[C@@H]1[C@@H](N(Cc2cccc3ccccc23)C(=O)Cc2ccc(OC)cc2)c2cc(OCCCO)ccc2N1C(=O)c1ccc2ccccc2c1 (stereo partly drawn)	0.74	-1.57 (inactive)	0.435 (inactive)	-0.775 (inactive)	-0.37 (inactive)	-0.958 (inactive)	1.22 (inactive)	0.56 (inactive)	1.17	-0.123	-0.129 (inactive)	0.174	-2.64	-2.33 (inactive)	-0.325 (inactive)	-0.0189 (inactive)
C=CC[C@@]12N=C(c3ccc(OCCCO)cc3)O[C@@H]1c1ccccc1N(CCC)C2=O	0.167	-2.22 (inactive)	-1.19 (inactive)	-0.147 (inactive)	1.2 (inactive)	0.829 (inactive)	0.215 (inactive)	1.02 (inactive)	-0.473	-0.132	2.48 (inactive)	0.759	-2.25	-4.8 (inactive)	0.291 (inactive)	0.58 (inactive)
COC(=O)[C@@]1(Cc2ccc(F)cc2)[C@H]2c3cc(C(=O)N(C)C)n(CCc4ccc(O)c(O)c4)c3C[C@H]2CN1C(=O)c1ccccc1	0.515	0.634 (inactive)	-1.01 (inactive)	-0.137 (inactive)	-0.154 (inactive)	0.232 (inactive)	-0.0718 (inactive)	0.157 (inactive)	-0.834	0.122	-0.574 (inactive)	0.162	0.162	-3.03 (inactive)	-0.361 (inactive)	0.0787 (inactive)
